Data from PubChem BioAssay (Tox21).
Several values for one entry are separate records, joined by “and”; a condition that tells them apart may be missing. Equal values may be shown once. Records with an inconclusive call do not appear. Where a call stands in place of a potency, no number is given. The source holds several records for some structures; these can differ, active in one and inactive in another. Activity calls are given as the source filed them. Unless noted, calls follow the shape of the dose curve; as a rule, active = well fitted curve in the direction sought with a large enough effect in the repeat runs; inconclusive = weak or mixed curves; inactive = no such curve, though single readings can be large; an effect the other way counts as inactive or inconclusive.

Key:
[1] = qHTS assay to identify small molecule agonists of the peroxisome proliferator-activated receptor delta (PPARd) signaling pathway - cell viability counter screen (AID 743211); also: nearly all actives have a fitted effect of over 55% in size; also: potency is read from the fitted curve at half-maximal effect
Procedure, shortened: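 Viability was measured as CellTiter-Glo luminescence (30 min, room temperature) in the same wells as the beta-lactamase readout. GeneBLAzer PPARd UAS-bla HEK293H cells received compound after 5 h plating and were incubated 17 h at 37 C.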

[2] = qHTS assay to identify small molecule antagonists of the peroxisome proliferator-activated receptor delta (PPARd) signaling pathway - cell viability counter screen (AID 743213); also: nearly all actives have a fitted effect of over 50% in size; also: potency is read from the fitted curve at half-maximal effect
Procedure, shortened: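 Cytotoxicity counter screen: CellTiter-Glo luminescence read 30 min after addition, in the same wells as the reporter assay. There, PPARd UAS-bla HEK293H cells (3000/well) were treated 17 h at 37 C with compound and 300 nM L165041.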

[3] = target: Peroxisome proliferator-activated receptor delta (Homo sapiens) (UniProt Q03181); experiment: qHTS assay to identify small molecule antagonists of the peroxisome proliferator-activated receptor delta (PPARd) signaling pathway (AID 743215; active = well fitted inhibition curve with a large enough effect in the signal ratio in the repeat runs, not every such curve was filed as active; the % refers to the signal ratio;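 also: cells stimulated with agonist L165041 at 300 nM final during compound exposure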; also: potency is read from the fitted curve at half-maximal effect)
Procedure, shortened: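 Here, a reporter line (HEK293H, beta-lactamase under a UAS) measures PPARd signaling. Compounds are tested against agonist L165041 at 300 nM final concentration over 17 h at 37 C, with fluorescence read after substrate.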

[4] = qHTS assay to identify small molecule agonists of the farnesoid-X-receptor (FXR) signaling pathway - cell viability counter screen (AID 743218); also: nearly all actives have a fitted effect of over 45% in size; also: potency is read from the fitted curve at half-maximal effect
Procedure, shortened: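 Quantitative HTS counter screen measuring ATP-based viability via CellTiter-Glo luminescence in HEK 293T cells carrying a UAS-driven beta-lactamase reporter, after 16 h compound exposure at 37 C.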

[5] = target: Bile acid receptor (Homo sapiens) (UniProt Q96RI1); experiment: qHTS assay to identify small molecule agonists of the farnesoid-X-receptor (FXR) signaling pathway (AID 743220; active = well fitted activation curve with a large enough effect in the signal ratio in the repeat runs, not every such curve was filed as active; the % refers to the signal ratio)
Procedure, shortened: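 FXR-UAS-bla HEK 293T cells carrying a UAS-driven beta-lactamase reporter were plated for 5 h at 37C/5% CO2, then exposed to DMSO-dissolved Tox21 10K compounds for 16 h at 37C. A LiveBLAzer B/G FRET substrate was loaded for 2 h at room temperature before fluorescence reading.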

[6] = qHTS assay to identify small molecule antagonists of the farnesoid-X-receptor (FXR) signaling pathway - cell viability counter screen (AID 743221; active = well fitted cell-killing curve with a large enough effect in the repeat runs, not every such curve was filed as active; also: nearly all actives have a fitted effect of over 50% in size; also: potency is read from the fitted curve at half-maximal effect)
Procedure, shortened: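 Cytotoxicity counter screen run in the FXR-bla reporter wells: HEK 293T cells exposed to compound with 50 uM (final) chenodeoxycholic acid for 16 h, 37 C, then viability measured by CellTiter-Glo luminescence after 30 min, room temperature.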

[7] = target: Vitamin D3 receptor (Homo sapiens) (UniProt P11473); experiment: qHTS assay to identify small molecule agonists of the vitamin D receptor (VDR) signaling pathway (AID 743222; calls by dose curve)
Procedure, shortened: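 Tox21 cell reporter format: VDR-bla line, 16 h compound exposure in 5% CO2 at 37C, then fluorescence intensity after 2 h with LiveBLAzer B/G FRET substrate.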

[8] = target: Vitamin D3 receptor (Homo sapiens) (UniProt P11473); experiment: qHTS assay to identify small molecule antagonists of the vitamin D receptor (VDR) signaling pathway (AID 743223; active = well fitted inhibition curve with a large enough effect in the signal ratio in the repeat runs, not every such curve was filed as active; the % refers to the signal ratio; also: potency is read from the fitted curve at half-maximal effect)
Procedure, shortened: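 Antagonist mode: compound added to VDR-bla cells alongside agonist 1alpha,25-dihydroxyvitamin D3 (3 nM final), incubation 16 h at 37C. Read-out is LiveBLAzer FRET fluorescence, 2 h at room temperature.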

[9] = qHTS assay to identify small molecule agonists of the vitamin D receptor (VDR) signaling pathway - cell viability counter screen (AID 743224); also: nearly all actives have a fitted effect of over 50% in size; also: potency is read from the fitted curve at half-maximal effect
Procedure, shortened: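 CellTiter-Glo viability readout on VDR-bla cells, measured after 16 h of compound treatment at 37C in the same wells.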

[10] = qHTS assay to identify small molecule antagonists of the vitamin D receptor (VDR) signaling pathway - cell viability counter screen (AID 743225); also: nearly all actives have a fitted effect of over 50% in size; also: potency is read from the fitted curve at half-maximal effect
Procedure, shortened: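 Cytotoxicity counter screen read by CellTiter-Glo luminescence (30 min, room temperature) in the same wells as the VDR-bla antagonist readout. HEK 293T VDR-UAS-bla cells had 16 h at 37C with compound and 3 nM (final) 1-alpha,25-dihydroxyvitamin D3, then 2 h with FRET substrate.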

[11] = qHTS assay to identify small molecule agonists of the NFkB signaling pathway - cell viability counter screen (AID 1159515; calls by dose curve; also: nearly all actives have a fitted effect of over 55% in size; also: potency is read from the fitted curve at half-maximal effect)
Procedure, shortened: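 Tox21 library compounds were tested for cytotoxicity against NFkB-bla ME-180 cells during a 5 hr exposure at 37 C. CellTiter-Glo luminescence served as the viability read-out.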

[12] = qHTS assay to identify small molecule agonists of the endoplasmic reticulum stress response signaling pathway (AID 1159516; active = well fitted activation curve with a large enough effect in the signal ratio in the repeat runs, not every such curve was filed as active; the % refers to the signal ratio)
Procedure, shortened: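 Fluorescence at 460 and 530 nm (405 nm excitation) reports beta-lactamase from an ER stress response element in HeLa cells treated 5 hr at 37 C.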

[13] = qHTS assay to identify small molecule agonists of the endoplasmic reticulum stress response signaling pathway - cell viability counter screen (AID 1159517; calls by dose curve; also: nearly all actives have a fitted effect of over 50% in size; also: potency is read from the fitted curve at half-maximal effect)
Procedure, shortened: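 Steps: seed 1,500 ESRE-bla HeLa cells per well; incubate overnight at 37 C, 5% CO2; add compounds in DMSO for 5 hr; run FRET substrate 2 hr RT; add CellTiter-Glo, wait 30 min, read luminescence.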

[14] = target: Nuclear receptor ROR-gamma (Homo sapiens) (UniProt P51449); experiment: qHTS assay to identify small molecule antagonists of the retinoid-related orphan receptor gamma (ROR-gamma) signaling pathway (AID 1159521; also: nearly all actives have a fitted effect of over 50% in size; also: potency is read from the fitted curve at half-maximal effect)
Procedure, shortened: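 Antagonist read-out: drop in luminescence (ONE-Glo) from an RORE-LUC reporter in CHO cells with doxycycline-inducible ROR-gamma; 2 hr compound pretreatment, 1 uM doxycycline, 16 hr incubation at 37 C.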

[15] = qHTS assay to identify small molecule agonists of the AP-1 signaling pathway - cell viability counter screen (AID 1159525; calls by dose curve; also: nearly all actives have a fitted effect of over 55% in size; also: potency is read from the fitted curve at half-maximal effect)
Procedure, shortened: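 Same-well cytotoxicity counter screen of the Tox21 10K library in ME-180 cells. The readout is ATP-dependent luminescence after 5 h compound treatment. Data are normalised to DMSO and tetra n-octyl ammonium bromide controls.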

[16] = qHTS assay to identify small molecule agonists of the AP-1 signaling pathway (AID 1159526; calls by dose curve)
[17] = target: Peroxisome proliferator-activated receptor delta (Homo sapiens) (UniProt Q03181); experiment: qHTS assay to identify small molecule agonists of the peroxisome proliferator-activated receptor delta (PPARd) signaling pathway (AID 743212; calls by dose curve)
Procedure, shortened: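 Read-out: beta-lactamase FRET fluorescence after 2 h room-temperature incubation with LiveBLAzer B/G substrate. Cells were HEK293H carrying a UAS-bla reporter for PPARd, treated at 37 C with DMSO-dissolved compounds.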

[18] = qHTS assay to identify small molecule antagonists of the retinoid-related orphan receptor gamma (ROR-gamma) signaling pathway - cell viability counter screen (AID 1159520); also: nearly all actives have a fitted effect of over 50% in size; also: potency is read from the fitted curve at half-maximal effect
Procedure, shortened: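 Tet-on ROR gamma CHO cells were given compounds for 2 hr, then doxycycline hyclate at 1 uM final, and incubated 16 hr at 37 C. Viability was measured as ATP content by CellTiter-Glo luminescence.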

[19] = target: Retinoic acid receptor RXR-alpha (Homo sapiens) (UniProt P19793); experiment: qHTS assay to identify small molecule agonists of the RXR signaling pathway (AID 1159527; calls by dose curve; also: nearly all actives have a fitted effect of over 35% in size; also: potency is read from the fitted curve at half-maximal effect)
Procedure, shortened: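 Agonist-mode beta-lactamase reporter assay: HEK 293T RXR-alpha-UAS-bla cells treated 16 hr at 37 C with compounds, 9-cis retinoic acid as positive control. LiveBLAzer FRET substrate, 405 nm excitation, 460/530 nm emission.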

[20] = target: Bile acid receptor (Homo sapiens) (UniProt Q96RI1); experiment: qHTS assay to identify small molecule antagonists of the farnesoid-X-receptor (FXR) signaling pathway (AID 743217; active = well fitted inhibition curve with a large enough effect in the signal ratio in the repeat runs, not every such curve was filed as active; the % refers to the signal ratio)
Procedure, shortened: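 Test compounds are pin-transferred onto FXR-bla HEK 293T cells, then chenodeoxycholic acid is added at 50 uM final. After 16 h at 37 °C, LiveBLAzer B/G substrate is applied for 2 h at room temperature and fluorescence read.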

Chain of Retinoic acid receptor RXR-alpha (Homo sapiens) (P19793 whole entry, looked up): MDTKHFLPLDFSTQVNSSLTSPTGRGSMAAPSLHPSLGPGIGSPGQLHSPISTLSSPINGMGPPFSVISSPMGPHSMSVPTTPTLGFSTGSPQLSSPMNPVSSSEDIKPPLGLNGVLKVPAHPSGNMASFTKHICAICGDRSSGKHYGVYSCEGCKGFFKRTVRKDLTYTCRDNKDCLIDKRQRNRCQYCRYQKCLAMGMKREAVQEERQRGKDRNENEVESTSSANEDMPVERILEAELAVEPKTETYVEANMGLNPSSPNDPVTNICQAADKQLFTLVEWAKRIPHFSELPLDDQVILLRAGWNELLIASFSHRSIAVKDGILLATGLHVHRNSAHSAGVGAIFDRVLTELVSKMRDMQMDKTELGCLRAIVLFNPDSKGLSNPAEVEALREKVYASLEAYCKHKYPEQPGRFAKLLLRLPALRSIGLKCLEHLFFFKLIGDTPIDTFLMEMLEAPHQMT
Chain of Vitamin D3 receptor (Homo sapiens) (P11473 whole entry, looked up): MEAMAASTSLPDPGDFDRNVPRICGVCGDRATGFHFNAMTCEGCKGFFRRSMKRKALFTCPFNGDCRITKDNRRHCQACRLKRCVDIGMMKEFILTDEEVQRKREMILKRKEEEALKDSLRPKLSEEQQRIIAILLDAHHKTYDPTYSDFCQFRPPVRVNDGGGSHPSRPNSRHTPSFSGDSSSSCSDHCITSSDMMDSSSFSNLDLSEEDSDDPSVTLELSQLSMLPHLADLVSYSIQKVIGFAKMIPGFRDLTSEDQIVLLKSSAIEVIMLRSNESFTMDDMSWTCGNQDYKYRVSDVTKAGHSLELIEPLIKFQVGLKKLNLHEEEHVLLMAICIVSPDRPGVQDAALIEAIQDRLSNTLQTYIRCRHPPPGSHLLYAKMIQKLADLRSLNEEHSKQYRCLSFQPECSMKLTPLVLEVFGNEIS
Chain of Peroxisome proliferator-activated receptor delta (Homo sapiens) (Q03181 whole entry, looked up): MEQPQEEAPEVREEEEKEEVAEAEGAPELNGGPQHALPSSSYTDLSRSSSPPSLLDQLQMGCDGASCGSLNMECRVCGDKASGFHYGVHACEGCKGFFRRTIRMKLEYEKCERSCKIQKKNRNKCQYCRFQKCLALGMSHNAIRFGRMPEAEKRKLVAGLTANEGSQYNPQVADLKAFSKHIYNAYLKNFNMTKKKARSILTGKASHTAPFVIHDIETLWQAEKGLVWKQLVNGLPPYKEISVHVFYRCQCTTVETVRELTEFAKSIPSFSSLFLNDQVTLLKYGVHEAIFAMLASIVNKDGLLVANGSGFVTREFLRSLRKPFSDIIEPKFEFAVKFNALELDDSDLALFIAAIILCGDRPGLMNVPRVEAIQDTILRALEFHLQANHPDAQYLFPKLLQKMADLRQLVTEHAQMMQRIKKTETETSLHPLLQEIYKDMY
Chain of Bile acid receptor (Homo sapiens) (Q96RI1 whole entry, looked up): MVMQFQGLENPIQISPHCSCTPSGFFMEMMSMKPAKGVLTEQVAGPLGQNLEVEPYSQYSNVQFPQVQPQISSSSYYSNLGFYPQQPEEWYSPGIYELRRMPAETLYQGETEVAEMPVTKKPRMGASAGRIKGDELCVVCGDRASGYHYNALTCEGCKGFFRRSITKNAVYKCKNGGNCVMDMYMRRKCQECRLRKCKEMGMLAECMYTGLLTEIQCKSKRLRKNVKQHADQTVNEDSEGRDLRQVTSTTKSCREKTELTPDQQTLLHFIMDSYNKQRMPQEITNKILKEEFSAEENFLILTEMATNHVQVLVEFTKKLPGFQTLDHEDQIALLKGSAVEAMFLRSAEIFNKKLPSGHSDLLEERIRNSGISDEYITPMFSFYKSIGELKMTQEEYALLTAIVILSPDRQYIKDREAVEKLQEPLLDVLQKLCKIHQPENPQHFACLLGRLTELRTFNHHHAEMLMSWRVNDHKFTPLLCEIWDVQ

Row | Compound | Potency [1] | Potency [2] | Potency [3] | Potency [4] | outcome [5] | Potency [6] | outcome [7] | Potency [8] | Potency [9] | Potency [10] | Potency [11] | Potency [12] | Potency [13] | Potency [14] | Potency [15] | Potency [16] | outcome [17] | Potency [18] | Potency [19] | Potency [20]
1 | CCOP(=S)(S)OCC | inactive | inactive | inactive | inactive | inactive | inactive | inactive | inactive | inactive | inactive | inactive | inactive | inactive | inactive | inactive | inactive |  |  |  | 
2 | O=C1c2ccccc2C(=O)N1SC(Cl)(Cl)Cl | 38.3 µM (active) and 6.92 µM (active) | 21.6 µM (active) and 5.49 µM (active) | 19.5 µM (active) | 34.7 µM (active) | inactive |  |  |  | 19.2 µM (active) and 6.92 µM (active) | 34.2 µM (active) | inactive |  | inactive | 6.03 µM (active) and 7.7 µM (active) | inactive |  |  |  |  | 
3 | Nc1cccc2ccccc12 | inactive | inactive | inactive | inactive |  | inactive |  |  | inactive |  | inactive |  | inactive | inactive | inactive |  | inactive | inactive | inactive | 
4 | O=C(Cl)OCCOCCOC(=O)Cl | inactive |  |  |  |  | inactive | inactive |  | inactive |  | inactive | inactive | inactive | inactive | inactive | inactive |  |  | 2.19 µM (active) | 
5 | CCC(C)(C)c1ccc(O)c(C(C)(C)CC)c1 | 19.3 µM (active) and 19.5 µM (active) | 17.2 µM (active) and 38.9 µM (active) | inactive | inactive and 24.5 µM (active) |  | 19.5 µM (active) | inactive | 12.2 µM (active) and 17.4 µM (active) | 12.2 µM (active) and 11 µM (active) | 12.2 µM (active) and 19.5 µM (active) | 21.6 µM (active) and 21.9 µM (active) |  | 15.3 µM (active) and 21.9 µM (active) |  | 12.2 µM (active) and 13.8 µM (active) |  | inactive | 60.4 µM (active) |  | 
6 | CCCN(CCC)c1c([N+](=O)[O-])cc(C(C)C)cc1[N+](=O)[O-] | inactive | inactive | inactive | inactive |  | inactive | inactive | inactive | inactive | inactive | inactive |  | inactive | inactive | inactive | inactive | inactive |  | inactive | 
7 | COC1CC(=C(c2cccs2)c2cccs2)C[N+](C)(C)C1 (centres undefined) | inactive | inactive | inactive | inactive | inactive | inactive | inactive | inactive | inactive | inactive | inactive | inactive | inactive |  | inactive | inactive |  |  | inactive | 
8 | COc1ccc2c(c1OC)C(=O)O[C@H]2[C@@H]1c2cc3c(cc2CCN1C)OCO3 | inactive | inactive | inactive | inactive |  | inactive |  |  | inactive | inactive | inactive | inactive | inactive | inactive | inactive | inactive |  |  | inactive | 
9 | COP(=O)(OC)OC(Br)C(Cl)(Cl)Br (centres undefined) |  |  |  | inactive |  | inactive | inactive | inactive |  | inactive | inactive |  | inactive |  |  |  |  | 24.3 µM (active) | inactive | 
10 | CC(C)(C)NCC(O)c1ccccc1Cl (centres undefined) |  | inactive |  | inactive | inactive | inactive |  |  | inactive | inactive | inactive | inactive | inactive | inactive | inactive | inactive |  |  | inactive | 
11 | COc1cc(CC(C)N)c(OC)cc1Br (centres undefined) |  |  | inactive | inactive |  | inactive |  |  | inactive |  | inactive | inactive | inactive | inactive | inactive | inactive | inactive |  |  | 
12 | CCCN(CCOc1c(Cl)cc(Cl)cc1Cl)C(=O)n1ccnc1 | inactive | inactive | inactive | inactive | inactive | inactive |  |  | inactive |  | inactive |  | inactive |  | inactive | inactive | inactive | inactive |  | inactive
13 | [Cl-].[Cl-].[Hg+2] | 1.73 µM (active) and 2.19 µM (active) | 2.44 µM (active) and 1.74 µM (active) |  | 2.74 µM (active) and 9.77 µM (active) |  | 2.18 µM (active) and 3.47 µM (active) |  |  | 773 nM (active) and 1.1 µM (active) | 1.22 µM (active) and 3.47 µM (active) | 3.45 µM (active) and 49 µM (active) |  | 48.8 µM (active) |  | 4.88 µM (active) and 4.36 µM (active) |  |  | 48.3 µM (active) and 1.09 µM (active) |  | 
14 | CC(Oc1cc(Cl)c(Cl)cc1Cl)C(=O)O (centres undefined) | inactive |  | inactive | inactive | inactive | inactive |  |  | inactive | inactive | inactive | inactive | inactive | inactive | inactive | inactive |  |  | inactive | inactive
15 | CN1CC[C@]23c4c5ccc(O)c4O[C@H]2[C@@H](O)CC[C@H]3[C@H]1C5 | inactive | inactive |  | inactive |  | inactive | inactive | inactive | inactive |  | inactive | inactive | inactive | inactive | inactive | inactive |  |  | inactive | 
16 | CCC1(CCC(C)C)C(=O)NC(=O)NC1=O |  | inactive | inactive |  | inactive |  |  |  | inactive | inactive | inactive | inactive | inactive | inactive | inactive | inactive | inactive |  | inactive | 
17 | NNCCO | inactive |  |  |  | inactive | inactive | inactive |  | inactive | inactive | inactive | inactive | inactive | inactive | inactive | inactive |  |  | inactive | 
18 | CC1(C)[C@H](C(=O)O[C@H](C#N)c2cccc(Oc3ccccc3)c2)[C@@H]1C=C(Br)Br | inactive | inactive |  |  |  | inactive |  |  | inactive | inactive | inactive |  | inactive | inactive | inactive |  |  | inactive | inactive | 
